Assay results taken from PubChem BioAssay (Tox21).
Values without a mark were called inactive. Activity calls are given as the source filed them. Calls come from the whole dose curve.

molecular target: Estrogen receptor (Homo sapiens) (UniProt P03372); assay: qHTS assay to identify small molecule agonists of the estrogen receptor alpha (ER-alpha) signaling pathway in the presence of an antagonist (AID 1259383); details: VM7Luc4E2 cells, ERE-luciferase, +ICI-182,780, 22 h; series mostly up to 92.4 µM; activation: at the top concentration; note: top concentration of the series differs between compounds; nearly all actives have a fitted effect of over 15% in size
Source text: National Center for Advancing Translational Sciences [NCATS] NIH Chemical Genomics Center [NCGC] U.S. Environmental Protection Agency [EPA] National Institutes of Environmental Health Sciences [NIEHS] National Toxicology Program [NTP] Assay overview: Estrogen receptor (ER), a member of nuclear hormone receptor plays an important role in development, metabolic homeostasis and reproduction. Two subtypes of ER, ER-alpha and ER-beta, have similar expression patterns with some uniqueness in both types. Endocrine disrupting chemicals (EDCs) and their interactions with steroid hormone receptors like ER causes disruption of normal endocrine function. Therefore, it is important to understand the effect of environmental chemicals in ER signaling pathway. For identifying ER agonists, VM7Luc4E2 cell line has been used in the current assay. VM7Luc4E2 cell line (provided by Denison MS, University of California) endogenously expresses full-length ER-alpha and is stably transfected with a plasmid containing four estrogen responsive elements (ERE) upstream of a luciferase reporter gene. This current screening for measuring luciferase reporter gene activity using VM7Luc4E2 cells against Tox21 10K library collection is a confirmation study on agonist mode screening in presence of ER-antagonist (ICI-182,780) at 10.0nM final concentration.
Assay Protocol Summary: VM7Luc4E2 cells were cultured in phenol red free assay medium containing 10% charcoal stripped FBS for 5 days prior to the assay. The cells were dispensed at 4,000 cells in 4uL of assay medium per well into white wall/solid-bottom 1536-well plates (Corning Life Sciences, Corning, NY) using a Multidrop Combi (Thermo Fisher Scientific Inc., Waltham, MA) dispenser. After the assay plates were incubated at 37C and 5% CO2 for 24hr, 1uL of 10.0nM (final concentration) ICI-182,780 or assay buffer was added using two separate tips of Flying Reagent Dispenser (FRD, Aurora Discovery, San Diego, CA). Then 23nL of compounds dissolved in DMSO at 15 concentrations and positive controls or DMSO only was transferred to the assay plates by a Pintool station (Wako, San Diego, CA). The assay plates were incubated at 37C and 5% CO2 for 22hr. For luciferase read, 4uL/well ONE-Glo reagent (Promega Corporation, Madison, WI) was added to each well using FRD and after 30min incubation at room temperature, luminescence signal was measured on ViewLux plate reader (PerkinElmer, Shelton, CT).
% is set by controls: 0 for no effect and ±100 for the full control effect.

Chain of Estrogen receptor (Homo sapiens) (P03372 whole entry, looked up): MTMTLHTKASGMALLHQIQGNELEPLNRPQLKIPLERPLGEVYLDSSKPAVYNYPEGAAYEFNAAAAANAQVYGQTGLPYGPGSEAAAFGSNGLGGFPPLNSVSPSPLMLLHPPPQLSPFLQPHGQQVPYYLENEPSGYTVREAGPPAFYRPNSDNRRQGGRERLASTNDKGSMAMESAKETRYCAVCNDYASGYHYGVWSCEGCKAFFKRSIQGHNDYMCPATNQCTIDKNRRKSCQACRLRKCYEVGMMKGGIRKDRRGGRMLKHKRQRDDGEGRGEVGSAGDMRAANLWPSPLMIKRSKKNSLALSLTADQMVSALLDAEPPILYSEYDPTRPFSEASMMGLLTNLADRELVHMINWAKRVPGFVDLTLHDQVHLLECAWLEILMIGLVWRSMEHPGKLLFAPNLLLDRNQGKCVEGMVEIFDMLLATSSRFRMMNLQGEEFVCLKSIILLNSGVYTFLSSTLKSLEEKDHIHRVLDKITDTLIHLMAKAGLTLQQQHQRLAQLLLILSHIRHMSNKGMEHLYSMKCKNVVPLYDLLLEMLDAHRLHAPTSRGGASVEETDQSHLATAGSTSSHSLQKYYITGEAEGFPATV

Row | Structure (SMILES) | activation | Potency
1 | C=C(C#N)CCC#N | 0.529% | –
2 | Brc1ccccc1 | 0.174% | –
3 | Clc1ccc(C2(Cn3cncn3)CC(Br)CO2)c(Cl)c1 (stereo not given) | -0.949% | –
4 | Sc1ccccc1Cl | -0.124% [at 42.5 µM] | –
5 | N#CCC#N | -0.416% | –
6 | CCCCC(CC)COP(=O)(Oc1ccccc1)Oc1ccccc1 (stereo not given) | -1.21% | –
7 | ClCC(Br)CBr (stereo not given) | -0.295% | –
8 | CCOP(=S)(OCC)SCSCC | -2.09% | –
9 | COC(=O)C(Br)CBr (stereo not given) | -0.934% | –
10 | OC(c1ccc(Cl)cc1)(c1ccc(Cl)cc1)c1cccnc1 | -1.99% | –
11 | COCCOCCO | 2.05% | –
12 | O=[N+]([O-])c1ccc(F)c([N+](=O)[O-])c1 | -6.75% | –
13 | CC1(C)[C@H](C=C(Cl)Cl)[C@@H]1C(=O)O[C@@H](C#N)c1cccc(Oc2ccccc2)c1 | 0.603% | –
14 | CCO[C@H]1O[C@@H]2OC3(C)CC[C@H]4[C@H](C)CC[C@@H]([C@H]1C)[C@@]24OO3 | -1.23% [at 42.5 µM] | –
15 | CC(=O)[C@H]1CC[C@H]2[C@@H]3CC[C@H]4C[C@](C)(O)CC[C@]4(C)[C@H]3CC[C@]12C | -0.203% [at 42.5 µM] | –
16 | Clc1ccc(C(OCCN2CCCCC2)c2ccccc2)cc1 (stereo not given) | -1.68% [at 42.5 µM] | –
17 | C=CC(=O)NCNC(=O)C=C | -1.86% | –
18 | CO/C=C(/C(=O)OC)c1ccccc1COc1cccc(C(F)(F)F)n1 | -15.9% | –
19 | CCCN(CC1CC1)c1c([N+](=O)[O-])cc(C(F)(F)F)cc1[N+](=O)[O-] | -0.109% | –
20 | CCCCNP(N)(N)=S | -0.756% | –

Row | Structure (SMILES) | activation | Potency
21 | CCOP(=S)(OCC)SCn1nnc2ccccc2c1=O | 3.43% | –
22 | O=C(NC(=O)c1c(F)cccc1F)Nc1cc(Cl)c(Oc2ncc(C(F)(F)F)cc2Cl)c(Cl)c1 | 0.604% | –
23 | Nc1ccc([N+](=O)[O-])cc1[N+](=O)[O-] | 0.942% | –
24 | COP(=S)(Oc1cc(Cl)c(Br)cc1Cl)c1ccccc1 (stereo not given) | 0.732% | –
25 | CCN(C)N=O | -0.0393% | –
26 | CCCCCCCCCCOC(=O)c1ccccc1C(=O)OCCCCCCCCCC | 0.0512% | –
27 | CCCCCCCCCC(=O)O[C@H]1CC[C@H]2[C@@H]3CCC4=CC(=O)CC[C@@H]4[C@H]3CC[C@]12C | 1.47% [at 42.5 µM] | –
28 | CCC(C)(NC(=O)c1cc(Cl)c(C)c(Cl)c1)C(=O)CCl (stereo not given) | -1.01% | –
29 | O=[N+]([O-])C(Br)(CO)CO | 0.239% | –
30 | CCOP(=S)(Oc1ccc([N+](=O)[O-])cc1)c1ccccc1 (stereo not given) | -0.0015% | –
31 | BrCCCCBr | 1.24% | –
32 | O=C(Nc1ccccc1)Nc1cnns1 | 10.3% | –
33 | COC(=O)c1cncn1C(C)c1ccccc1 (stereo not given) | 1.19% [at 42.5 µM] | –
34 | CN(N=O)c1ccc([N+](=O)[O-])cc1 | -0.962% | –
35 | CC(Cl)Cl | 0.384% | –
36 | Brc1ccc(Oc2ccccc2)cc1 | – | inactive
37 | C=CC(=O)OCCCCO | -0.494% | –
38 | Cc1ccc(-c2c(Cl)nc(C#N)n2S(=O)(=O)N(C)C)cc1 | -14.3% | –
39 | NNC(=O)c1cccnc1 | 8.38% | –
40 | CCOc1nc(F)cc2nc(S(=O)(=O)Nc3c(Cl)cccc3Cl)nn12 | -1.03% | –
